# Experimental data taken from PubChem BioAssay (NCI).
# The panel holds about 83,000 compounds, 20% with a hit somewhere; the sample as a whole holds those more often.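 Treatment: one concentration, 48 hours, 96-well format. Scoring: percent growth, with anything below 10 considered active.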 Unmarked numbers belong to inactive results. Calls of active or inactive are those of the source.
# How the values were obtained:
# Assay in all cases: NCI-60 one-dose screen, 48 h (100 = growth as untreated, 0 = no growth, -100 = all killed)
# Settings in all cases: 10 µM unless noted
# HCT-15 colon = tested on: HCT-15 colon
# HT29 colon = tested on: HT29 colon
# SNB-19 CNS = tested on: SNB-19 CNS
# U251 CNS = tested on: U251 CNS
# PC-3 prostate = tested on: PC-3 prostate
# SK-MEL-5 melanoma = tested on: SK-MEL-5 melanoma
# LOX IMVI melanoma = tested on: LOX IMVI melanoma
# SK-MEL-28 melanoma = tested on: SK-MEL-28 melanoma
# EKVX NSCLC = tested on: EKVX NSCLC
# SN12C renal = tested on: SN12C renal
# UO-31 renal = tested on: UO-31 renal
# ACHN renal = tested on: ACHN renal
# CAKI-1 renal = tested on: CAKI-1 renal
# A498 renal = tested on: A498 renal
# MOLT-4 leukemia = tested on: MOLT-4 leukemia
# UACC-62 melanoma = tested on: UACC-62 melanoma
# SK-MEL-2 melanoma = tested on: SK-MEL-2 melanoma
# TK-10 renal = tested on: TK-10 renal
# CCRF-CEM leukemia = tested on: CCRF-CEM leukemia
SMILES,growth (HCT-15 colon),growth (HT29 colon),growth (SNB-19 CNS),growth (U251 CNS) [%],growth (PC-3 prostate),growth (SK-MEL-5 melanoma),growth (LOX IMVI melanoma),growth (SK-MEL-28 melanoma),growth (EKVX NSCLC),growth (SN12C renal),growth (UO-31 renal),growth (ACHN renal),growth (CAKI-1 renal),growth (A498 renal),growth (MOLT-4 leukemia),growth (UACC-62 melanoma),growth (SK-MEL-2 melanoma),growth (TK-10 renal),growth (CCRF-CEM leukemia)
O=C1NN(C(=O)c2ccc(Cl)cc2)C(c2ccccc2)=N/C1=C\c1ccc(F)cc1,72.4%,97.4%,78.8%,40.1,81.4%,88.1%,88.3%,107%,90.7%,78.1%,75.6%,83.2%,85.1%,73.1%,36.2%,,,,
CCN1C(=O)N(CC)C2C1NN=c1s/c(=C\c3cccnc3)c(=O)n12 (stereo unspecified),18.9%,8.17% (active),29.2%,19.1,21.3%,,46%,51.8%,45.5%,45.2%,46.8%,42.9%,47.5%,,26.5%,30.7%,51.5%,80.7%,14.1%
O=S(=O)(NCCNc1nccc(-c2c(-c3ccc(F)cc3)nc3sccn23)n1)c1ccc(F)cc1,59%,52.1%,88.5%,,75.3%,70.8%,58.3%,87.6%,,73%,42.7%,52.5%,62.7%,96.8%,73.9%,71.6%,76.3%,114%,64.3%
COc1ccc(-c2nc(/C=N/Nc3cc(C)nc4ccc(Br)cc34)c(C)o2)cc1,-87.4% (active),-76.2% (active),-84.4% (active),,-78.1% (active),47.4%,-86.7% (active),-74.6% (active),-8.99% (active),-89.2% (active),-99.1% (active),-100% (active),-91.2% (active),58.5%,-53.3% (active),-77.5% (active),104%,-51.8% (active),-50.4% (active)
CN(C)CCCN(c1nc(C(Cl)(Cl)Cl)ns1)c1nc(C(Cl)(Cl)Cl)ns1,41.2%,0.235% (active),64.2%,27.4,22.2%,,-31.4% (active),51.9%,55.1%,41.8%,-84.7% (active),54.6%,,73.7%,3.33% (active),1.86% (active),47%,,30.3%
CCc1ccc(-c2ccc(=O)n(-c3ccc(S(N)(=O)=O)cc3)n2)cc1,29.7%,11.8%,57.6%,,35%,12.9%,55.1%,49.4%,69.1%,58.4%,38.4%,60.3%,36.7%,40.3%,16%,38.5%,1.5% (active),76.8%,27.9%
NC1=C(/C(N)=N/O)C(c2ccccc2)c2ccc3ccccc3c2O1 (stereo unspecified),5.04% (active),6.2% (active),24.8%,,20.4%,-44.5% (active),22.7%,49.8%,29.1%,,38.6%,28.2%,26%,-8.95% (active),27.2%,19.8%,44.7%,74.4%,14.4%
COc1ccc(OC)c(/C=C2\Oc3cc(OCCCN4CCCC4)ccc3C2=O)c1,20%,10.3%,82.1%,74.2,82.9%,,12%,87.4%,80.4%,76.2%,56.7%,78.2%,82%,,54.8%,95.9%,104%,99.8%,50.8%
Cc1ccc(NS(=O)(=O)c2cc(C)ccc2C)cc1,32.9%,10.8%,53.1%,,57.6%,30.3%,41%,61.5%,55.4%,60.8%,65.5%,70.7%,25.3%,38.7%,,40%,20.3%,58.5%,
